The panel holds about 83,000 compounds, 20% with a hit somewhere; the sample as a whole holds those more often.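 A percent growth of 40 corresponds to 60% growth inhibition; 0 means no net growth; -100 means all cells died. Active threshold: below 10.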 Activity calls are given as the source filed them.
Columns and labels:
Assay in all cases: NCI-60 one-dose screen, 48 h (100 = growth as untreated, 0 = no growth, -100 = all killed)
Conditions in all cases: 10 µM unless noted
SK-MEL-2 melanoma = system: SK-MEL-2 melanoma
EKVX NSCLC = system: EKVX NSCLC
SN12C renal = system: SN12C renal
UO-31 renal = system: UO-31 renal
TK-10 renal = system: TK-10 renal
ACHN renal = system: ACHN renal
CAKI-1 renal = system: CAKI-1 renal
A498 renal = system: A498 renal
CCRF-CEM leukemia = system: CCRF-CEM leukemia

Measured: growth

COc1c(CCC[P+](c2ccccc2)(c2ccccc2)c2ccccc2)cc2c(c1OC)OCO2
inactive: EKVX NSCLC 15.6% | UO-31 renal 86.6% | ACHN renal 55.6% | CAKI-1 renal 31.9% | CCRF-CEM leukemia 29.7%
active: SK-MEL-2 melanoma -24.2% | SN12C renal 2.66% | TK-10 renal 2.13% | A498 renal -9.74%

Cc1ccc2nc3ccccc3c(NCc3ccccc3)c2c1
inactive: SK-MEL-2 melanoma 100% | EKVX NSCLC 49.6% | SN12C renal 25.5% | UO-31 renal 18.3% | TK-10 renal 75.3% | ACHN renal 23.2% | CAKI-1 renal 35.5% | A498 renal 11.4% | CCRF-CEM leukemia 34.9%

Clc1cc(Cl)cc(Nc2ccc3cc(OCCCN4CCOCC4)ccc3n2)c1
inactive: SK-MEL-2 melanoma 63.9% | EKVX NSCLC 69.3% | SN12C renal 60.1% | UO-31 renal 26.5% | TK-10 renal 47% | ACHN renal 42% | CAKI-1 renal 75.3% | A498 renal 51% | CCRF-CEM leukemia 12.9%

COC(=O)[C@]12CC[C@@H](C)[C@H](C)[C@@H]1C1=CC[C@@H]3[C@@]4(C)C(C=O)=C[C@@](C)(COC(C)=O)[C@@H]4[C@H](O)C[C@@]3(C)[C@]1(C)CC2
inactive: EKVX NSCLC 20% | A498 renal 28.3%
active: SK-MEL-2 melanoma -25.4% | SN12C renal -19.3% | UO-31 renal -26.2% | TK-10 renal -8.86% | ACHN renal -54.3% | CAKI-1 renal 1.42% | CCRF-CEM leukemia 1.74%

CCCCn1c(=O)c2c(nc(NCCc3ccc(O)c(O)c3)n2CCC)n(CCCC)c1=O
inactive: SK-MEL-2 melanoma 72.7% | EKVX NSCLC 79.5% | SN12C renal 86.6% | UO-31 renal 56.7% | TK-10 renal 85.8% | ACHN renal 81% | CAKI-1 renal 100% | A498 renal 86.9% | CCRF-CEM leukemia 36.6%

CCCCOc1nc2ccccc2cc1C1CNC(=O)c2ccccc2N1 (configuration not stated)
inactive: SK-MEL-2 melanoma 15.7% | EKVX NSCLC 33% | SN12C renal 44.1% | UO-31 renal 41.3% | TK-10 renal 34.3% | ACHN renal 46.7% | CAKI-1 renal 42.6% | CCRF-CEM leukemia 12.6%
active: A498 renal -11.2%

COc1cc(/C=N/Nc2ncc(-c3cc4cc5c(cc4o3)OCO5)s2)cc(OC)c1OC
inactive: SK-MEL-2 melanoma 79.7% | EKVX NSCLC 71.4% | SN12C renal 71.2% | UO-31 renal 66.8% | TK-10 renal 101% | ACHN renal 74.3% | CAKI-1 renal 64.2% | A498 renal 75.6% | CCRF-CEM leukemia 26%

CC(C)CCC[C@@H](C)[C@H]1CC[C@H]2[C@@H](Nc3ccc(O)cc3)CCC[C@]12C
inactive: SK-MEL-2 melanoma 86.1% | EKVX NSCLC 109% | SN12C renal 108% | TK-10 renal 83% | ACHN renal 78.8% | CAKI-1 renal 37.7% | A498 renal 67.6% | CCRF-CEM leukemia 32.2%
active: UO-31 renal 7.74%

CC(C)(C)OC(=O)Nc1ccc2c(c1)C(NC(=O)Nc1cccc(C#N)c1)CC(C)(C)O2 (configuration not stated)
inactive: SK-MEL-2 melanoma 36.3% | EKVX NSCLC 32.2% | SN12C renal 62.9% | UO-31 renal 40.8% | TK-10 renal 39.3% | ACHN renal 50.9% | CAKI-1 renal 39.2% | A498 renal 57.5% | CCRF-CEM leukemia 41.7%

O=[N+]([O-])c1ccc(C2CC(c3ccccc3)=Nc3ccccc3S2)cc1 (configuration not stated)
inactive: SK-MEL-2 melanoma 107% | EKVX NSCLC 112% | SN12C renal 103% | UO-31 renal 56.4% | TK-10 renal 148% | ACHN renal 103% | CAKI-1 renal 93.6% | A498 renal 114% | CCRF-CEM leukemia 73.2%

O=Cc1ccc(O)c2ncccc12
inactive: SK-MEL-2 melanoma 71.2% | EKVX NSCLC 66.1% | SN12C renal 35.2% | UO-31 renal 34.8% | TK-10 renal 94% | ACHN renal 110% | CAKI-1 renal 48.6% | A498 renal 106%
active: CCRF-CEM leukemia -40.7%

O=C1/C(=C/c2ccc(F)cc2)C=C(c2ccccc2)N1CCc1ccccc1
inactive: SK-MEL-2 melanoma 55.5% | EKVX NSCLC 56.9% | SN12C renal 58.3% | UO-31 renal 51% | TK-10 renal 62.4% | ACHN renal 38.6% | CAKI-1 renal 76% | A498 renal 81.3% | CCRF-CEM leukemia 95%

COC(=O)[C@]12CC[C@@H](C)[C@H](C)[C@@H]1C1=CC[C@@H]3[C@@]4(C)C(C=O)=C[C@@](C)(CO)[C@@H]4[C@H](O)C[C@@]3(C)[C@]1(C)CC2
active: SK-MEL-2 melanoma -31.7% | EKVX NSCLC 7.75% | SN12C renal 1.62% | UO-31 renal -31.5% | TK-10 renal -18.8% | ACHN renal -81.6% | CAKI-1 renal -28.7% | A498 renal -5.03% | CCRF-CEM leukemia 1.38%

C[n+]1cc2cc(C(N)=O)[nH]c3c(=N)c(Cl)c(N)c1c23
inactive: SK-MEL-2 melanoma 96.1% | EKVX NSCLC 101% | SN12C renal 53.6% | UO-31 renal 81.1% | TK-10 renal 73.9% | ACHN renal 39% | CAKI-1 renal 79.9% | A498 renal 71.9% | CCRF-CEM leukemia 37.6%

CN1CCN(CCCOc2ccc3nc(Nc4ccc(F)c(F)c4)ccc3c2)CC1
inactive: SK-MEL-2 melanoma 54.4% | EKVX NSCLC 61.7% | SN12C renal 68% | UO-31 renal 47.4% | TK-10 renal 41.7% | ACHN renal 44.3% | CAKI-1 renal 73.3% | A498 renal 33.4% | CCRF-CEM leukemia 17.2%

O=C(Nc1cccc(C(F)(F)F)c1)Nc1cccc(C(F)(F)F)c1
inactive: EKVX NSCLC 13.8% | CAKI-1 renal 16.4%
active: SK-MEL-2 melanoma -28.5% | SN12C renal 2.57% | UO-31 renal 4.46% | TK-10 renal -0.607% | ACHN renal 5.92% | A498 renal -18.2% | CCRF-CEM leukemia 2.44%

FC(F)(F)c1cc(Nc2ccc3cc(OCCCN4CCOCC4)ccc3n2)ccc1Cl
active: CCRF-CEM leukemia 3.89%
inactive: SK-MEL-2 melanoma 46% | EKVX NSCLC 62.2% | SN12C renal 49.4% | UO-31 renal 27.6% | TK-10 renal 43.3% | ACHN renal 29.5% | CAKI-1 renal 86.1% | A498 renal 36.4%

CCc1c2c(nc3ccc(OC(=O)NCc4ccc(B5OC(C)(C)C(C)(C)O5)cc4)cc13)-c1cc3c(c(=O)n1C2)COC(=O)[C@]3(O)CC
active: SK-MEL-2 melanoma -28% | SN12C renal -0.279% | UO-31 renal -67.7% | TK-10 renal 0.387% | ACHN renal -61.5% | CAKI-1 renal -43.3% | A498 renal -63.1%
inactive: EKVX NSCLC 35.3% | CCRF-CEM leukemia 19.8%

CCCCCCCCCCCCCCCCCCOc1ccccc1CC(=O)OCCC[N+](C)(C)C
inactive: SK-MEL-2 melanoma 87.7% | EKVX NSCLC 79% | SN12C renal 36% | UO-31 renal 90.1% | TK-10 renal 50.1% | ACHN renal 67.5% | CAKI-1 renal 43.6% | A498 renal 98.5% | CCRF-CEM leukemia 25.7%

Oc1ccc(CN2CCC(N3CCOCC3)CC2)c2cccnc12
active: SK-MEL-2 melanoma -6.57%
inactive: EKVX NSCLC 59.4% | SN12C renal 11.8% | UO-31 renal 14.5% | TK-10 renal 30.6% | ACHN renal 12.8% | CAKI-1 renal 43.2% | A498 renal 71.1% | CCRF-CEM leukemia 22.4%

O=c1[nH]ccc2nc(N3CCC(O)CC3)nc(Nc3ccc(N4CCOCC4)cc3)c12
inactive: SK-MEL-2 melanoma 69.3% | EKVX NSCLC 89% | SN12C renal 37.8% | UO-31 renal 38.2% | TK-10 renal 82.1% | ACHN renal 55.5% | CAKI-1 renal 26.3% | A498 renal 57.9% | CCRF-CEM leukemia 70.6%

NC(=S)Nc1cccc(O)c1
inactive: SK-MEL-2 melanoma 99.1% | EKVX NSCLC 93% | SN12C renal 95.9% | UO-31 renal 80% | TK-10 renal 91.8% | ACHN renal 90.3% | CAKI-1 renal 90% | A498 renal 115% | CCRF-CEM leukemia 103%

Cc1nn(-c2ccccc2)c2nc3c(c(-c4ccc(Cl)cc4)c12)CNC1(CCSCC1)N3
inactive: SK-MEL-2 melanoma 134% | EKVX NSCLC 94% | SN12C renal 108% | UO-31 renal 94.9% | TK-10 renal 107% | ACHN renal 103% | CAKI-1 renal 95.4% | A498 renal 89.1% | CCRF-CEM leukemia 118%

COC(=O)[C@]12CC[C@@H](C)[C@H](C)[C@@H]1C1=CC[C@@H]3[C@@]4(C)C(C=O)=C[C@@](C)(COC(C)=O)C4=CC[C@@]3(C)[C@]1(C)CC2
inactive: EKVX NSCLC 12.7% | CAKI-1 renal 13.7% | A498 renal 14.6%
active: SK-MEL-2 melanoma -45.1% | SN12C renal 9.9% | UO-31 renal -9.5% | TK-10 renal -8.72% | ACHN renal -16% | CCRF-CEM leukemia -14.7%

COc1cccc(C(=O)NCCCNc2cc(-c3cn(-c4ccccc4)nc3-c3cccc(OC)c3)ccn2)c1
inactive: SK-MEL-2 melanoma 70.2% | EKVX NSCLC 60.1% | SN12C renal 61.1% | UO-31 renal 26.6% | TK-10 renal 55.2% | ACHN renal 60.9% | CAKI-1 renal 65.4% | A498 renal 49.2% | CCRF-CEM leukemia 24.7%

CCN1C(=O)N(CC)C2Nn3c(s/c(=C\c4cccc([N+](=O)[O-])c4)c3=O)=NC21 (configuration not stated)
inactive: SK-MEL-2 melanoma 73.3% | EKVX NSCLC 72.7% | SN12C renal 48.6% | UO-31 renal 56.8% | TK-10 renal 17.9% | ACHN renal 50.5% | CAKI-1 renal 35.3% | CCRF-CEM leukemia 46%
active: A498 renal 5.28%

Cc1ccc(NCCN(C)C)c2c(=O)c3ccccc3sc12
inactive: SK-MEL-2 melanoma 71.9% | EKVX NSCLC 49.4% | SN12C renal 25.1% | TK-10 renal 54.8% | A498 renal 37.6% | CCRF-CEM leukemia 27%
active: UO-31 renal -30.5% | ACHN renal 3.03% | CAKI-1 renal -20%

O=C(Nc1cccc(Cl)c1)c1cc(N=Nc2ccc([N+](=O)[O-])cc2Cl)ccc1O
active: SK-MEL-2 melanoma -26.6%
inactive: EKVX NSCLC 70.2% | SN12C renal 82.1% | UO-31 renal 38.7% | TK-10 renal 136% | ACHN renal 82.4% | CAKI-1 renal 100% | A498 renal 69.5% | CCRF-CEM leukemia 21.3%

Source: PubChem BioAssay (NCI)
